Screening data as filed in PubChem.
Only some compounds are listed: those with a hit (about 4% of all), similar ones and a draw of the others.
PAX8 inh HTS: PAX8 transcriptional activity inhibition. 360,000 tested, 1.2% active. AID 652154. RMG-I TPO-luciferase reporter, SteadyGlo, 24 h. inhibition, % at 12.6 µM;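 active = mean replicate inhibition at least 60% with every replicate also reaching 60%; inconclusive = only one of the two criteria is met; inactive = mean below 60% and not all replicates reaching 60%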;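 also: luciferase light reporting Pax8 driven TPO promoter activity; plate controls were median of neutral control wells for no effect and mitoxantrone controls for full effect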
Gli-Sufu block: antagonists of Gli-Sufu signaling; Sufu-KO-LIGHT fibroblasts, Gli luciferase reporter luminescence; inhibition, % at 5 µM; 340,000 tested, 0.74% active;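 active = inhibition above about 55%, limit read from the data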;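 also: 0% = DMSO-treated cells and 100% = wells with medium but no cells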
Shn3 3UTR inh: reduces Shn3 3'UTR luciferase signal in osteoblasts | Clone20 osteoblast Shn3 3'UTR firefly luciferase, 24 h | inhibition, % at 12.5 µM | 360,000 tested, 0.52% active;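 active = mean inhibition of at least 75% with every replicate also reaching 75%; inconclusive = mean inhibition at least 75% but some replicate below; inactive = mean inhibition below 75%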;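 also: 0% = median of neutral control wells and 100% = pilot-screen positive control compound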
Beta apoptosis: blocks beta cell apoptosis. INS-1E cytokine-induced death, ATP luminescence, 48 h; percent of positive-control rescue, neutral wells zero. protection from apoptosis, % (concentration not given with the values). 300,000 tested, 0.8% active;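 active = Every replicate reaches about 75%, or at least half do and their mean reaches it too, limit read from the data; inconclusive = At least half of replicates reach the limit but their mean does not; inactive = Under half of replicates reach the limit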;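 also: 0% = cytokine-treated negative control wells and 100% = positive control rescue; higher means more ATP so stronger rescue from cytokine killing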
CSC inhib: blocks cancer stem cells. cancer stem cell-like cells viability, luminescence. inhibition, % at 7.5 µM. 300,000 tested, 1.1% active. AID 2717; in the data active = inhibition above about 75%; inconclusive = no clear call, values can overlap the other calls; tested in HMLE shEcad cells
Mdm2-MdmX inh: disrupts the human Mdm2-MdmX interaction; inhibition, % at 8 µM; O15151+Q00987; SaOS-2 split-luciferase Mdm2/MdmX complementation, luminescence; 330,000 tested, 3% active;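 active = inhibition of at least 50% at 8 µM in the primary screen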
Target sequence (O15151 whole entry, looked up): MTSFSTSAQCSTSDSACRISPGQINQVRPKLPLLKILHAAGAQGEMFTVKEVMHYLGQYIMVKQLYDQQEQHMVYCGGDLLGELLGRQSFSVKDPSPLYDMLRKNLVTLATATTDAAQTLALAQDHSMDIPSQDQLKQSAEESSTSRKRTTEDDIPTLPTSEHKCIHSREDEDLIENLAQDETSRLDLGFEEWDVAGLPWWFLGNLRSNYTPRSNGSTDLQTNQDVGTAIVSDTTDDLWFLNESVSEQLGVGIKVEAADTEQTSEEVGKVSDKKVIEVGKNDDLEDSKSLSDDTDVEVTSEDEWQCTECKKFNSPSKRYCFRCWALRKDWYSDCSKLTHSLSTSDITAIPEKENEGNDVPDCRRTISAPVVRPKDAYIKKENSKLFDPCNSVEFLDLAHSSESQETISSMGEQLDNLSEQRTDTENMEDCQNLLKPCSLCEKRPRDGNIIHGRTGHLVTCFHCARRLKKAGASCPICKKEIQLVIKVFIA
Target sequence (Q00987 whole entry, looked up): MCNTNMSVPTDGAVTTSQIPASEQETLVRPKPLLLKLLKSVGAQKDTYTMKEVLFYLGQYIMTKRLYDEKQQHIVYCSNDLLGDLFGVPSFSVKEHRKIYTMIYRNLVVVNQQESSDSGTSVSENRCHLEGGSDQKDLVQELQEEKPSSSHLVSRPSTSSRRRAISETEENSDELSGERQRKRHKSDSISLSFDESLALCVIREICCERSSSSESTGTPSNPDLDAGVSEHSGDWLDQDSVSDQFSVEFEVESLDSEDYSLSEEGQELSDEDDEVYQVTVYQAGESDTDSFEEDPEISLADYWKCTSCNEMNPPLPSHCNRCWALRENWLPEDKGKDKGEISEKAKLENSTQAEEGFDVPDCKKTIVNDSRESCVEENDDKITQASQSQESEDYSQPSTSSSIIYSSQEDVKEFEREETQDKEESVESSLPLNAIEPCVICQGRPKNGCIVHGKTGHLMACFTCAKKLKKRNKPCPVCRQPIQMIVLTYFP
Gli antag conf: Gli-SUFU antagonism confirmation, single concentration. shares compounds with Gli-Sufu block. Sufu-KO-LIGHT cells, Gli luciferase reporter, luminescence. inhibition, % at 5 µM. 2,500 tested, 40% active. AID 602428;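 active = mean inhibition at 5 µM reaching about 45%, limit read from the data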;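 also: plate controls were DMSO-treated cells for no effect and wells lacking cells for full effect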
Gli cytotox: cytotoxicity counter-screen for Gli-SUFU antagonists. shares compounds with Gli-Sufu block. Sufu-KO-LIGHT cells cytotoxicity, ATP luminescence. cytotoxicity, % at 5 µM. 2,500 tested, 32% active;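 active = mean cytotoxicity at 5 µM above about 25%, limit read from the data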;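 also: cells exposed to compound overnight for roughly 16 to 18 hours; plate controls were DMSO wells with cells for no effect and medium without cells for full effect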
Wnt3a counter: counter-screen for Gli-SUFU antagonists: Wnt3a reporter inhibition. shares compounds with Gli-Sufu block. Wnt-LIGHT cells, Wnt3a-driven luciferase reporter, luminescence. inhibition, % at 6.25 µM. 2,500 tested, 20% active. AID 651995;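 active = mean inhibition above about 25%, limit read from the data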
Starred values were filed as active, the others as inactive; u = inconclusive; x = no result shown.

SMILES	PAX8 inh HTS	Gli-Sufu block	Shn3 3UTR inh	Beta apoptosis	CSC inhib	Mdm2-MdmX inh	Gli antag conf	Gli cytotox	Wnt3a counter
CCOC(=O)C(C)NC(=O)Cn1ncc2c(=O)oc3ccc(C)cc3c21 (stereo not drawn)	-5	-2	-14	-3	3	1	x	x	x
CC(C)CNc1nc(N)c([N+](=O)[O-])c(N2CCCCCC2)n1	0	12	57	8	-16	23	x	x	x
CC1CCN(C(=S)Nc2ccc(F)cc2)CC1	-16	64*	13	-6	x	-6	15	22	-9
CCN(CC)CCNC(=O)c1cc2c(-c3ccc(Cl)cc3)nn(C)c2s1	39	22	-13	x	x	39	x	x	x
CO[C@H]1CN(C)C(=O)c2cc(NC(=O)C3CC3)ccc2OC[C@@H](C)N(C(=O)Cc2ccccn2)C[C@@H]1C	7	x	x	x	x	x	x	x	x
CCOc1ccc([N+](=O)[O-])cc1CNC1CCCCCCC1	-1	52	20	2	51	-8	21	7	-19
O=C(Cc1ccc(Cl)cc1Cl)Nc1ccncc1Cl	x	73*	88*	62	5	41	49*	23	32*
CNC(=S)N/N=C(\C)c1ccc(N2CCOCC2)cc1	-39	68*	-5	x	x	x	-18	7	-68
O=C(Nc1ccc(F)cc1)Nc1ccc(Oc2ncnc3cc(Cl)ccc23)nc1	-2	-2	-2	-4	-7	27	x	x	x
C[C@H]1CN([C@@H](C)CO)C(=O)c2cccc(NC(=O)C3CCOCC3)c2O[C@@H]1CN(C)S(=O)(=O)c1ccccc1	-3	x	x	x	x	x	x	x	x
COc1cc(C(=O)NC2CCN(C)CC2)ccc1Nc1ncc2c(n1)N(C1CCCCC1)CCC(=O)N2C	-212	82*	52	x	x	x	79*	19	-70
CCCCNS(=O)(=O)c1ccc(S(=O)(=O)NCc2ccncc2)cc1	x	57*	86*	x	9	22	59*	37*	23
O=C(COC(=O)c1ccc2[nH]c3c(c2c1)CCCC3)Nc1ccc(Cl)cc1Cl	-4	-2	-24	4	22	31	x	x	x
CC1CN(CCOc2cccc(Oc3ccccc3)c2)CC(C)O1 (stereo not drawn)	10	52	23	x	x	11	14	14	-9
Cc1csc(N(C(=O)c2cccc(S(=O)(=O)N(C)C)c2)c2ccccc2)n1	x	57*	22	3	6	12	23	4	-4
CN1CCN(C(=O)c2cc3ccccc3[nH]2)CC1	-12	53	-6	-2	-13	9	14	14	-7
CCC1=C(CC2NCCc3ccccc32)CC2c3cc(OC)c(OC)cc3CCN2C1 (stereo not drawn)	59	53	74	x	x	x	60*	5	85*
CC1CCC(C(C)C)C(OCC(O)CN2CCOCC2)C1 (stereo not drawn)	x	54	0	-7	-3	21	11	4	-18
Cc1cc(NC(=O)COc2ccccc2C)ccc1NC(=O)c1cccs1	-8	51	14	-4	-1	17	12	0	-48
Cc1ccc2oc(=O)c3cnn(CC(=O)NC4CCC(C)CC4)c3c2c1 (stereo not drawn)	-5	54	-1	-7	13	-1	21	17	-18
CC#CC[N+](C)(C)CCCCCCCCCC	33	68*	x	x	52	48	79*	43*	35*
CCc1c(C)sc(NC(=S)N2CCN(CC)CC2)c1C(=O)OC	-12	16	62	-4	53	29	x	x	x
CN(C)S(=O)(=O)c1cccc(-c2nn(-c3ccccc3)cc2/C=C(/C#N)C(=O)NCc2ccco2)c1	-9	83*	-2	4	-16	31	30	8	14
CC(=O)CSc1nnc2c3ccccc3nc(C(C)(C)C)n12	2	4	18	-6	-13	15	x	x	x
